Hits are enriched below; roughly 4.1% of the tested compounds scored in any of these assays.
pCIP destab: lowers stability of the mouse p/CIP coactivator protein; decrease of EGFP signal, % at 10 µM; 290,000 compounds, 0.01% hits; F442A p/CIP-EGFP cells, EGFP fluorescence, 16 h;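 active = EGFP signal decrease of at least 30% at 10 µM or well 3 SD below plate mean, unless failing retest; inactive = the rest, including hits failing retest or dose response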
MIN6 prolif: inducers of beta-cell replication in MIN6 cells; 330,000 compounds, 0.29% hits; MIN6 cells proliferation, ATPlite luminescence, 48 h; cells starved in 0.2% serum; 100% = growth in 10% serum; proliferation, % at 10 µM;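 active = compounds whose signal lies at least 3.5 SD above the mean of all wells on their plate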;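 note: 0% = DMSO-treated cells in low-serum medium and 100% = 10% serum control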
FAS TE block: blocks the thioesterase domain of human fatty acid synthase; recombinant FAS-TE, OMFH fluorogenic substrate, fluorescence endpoint; P49327; inhibition, % at 15 µM; 360,000 compounds, 0.67% hits;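 active = compounds whose normalised, plate-corrected inhibition of enzyme fluorescence in the single-dose primary screen is 50% or more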;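 note: 0% = DMSO with enzyme and 100% = substrate without enzyme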
MPTP inh: blocks calcium-induced mitochondrial swelling; inhibition, % at 10 µM; isolated mouse mitochondria, Ca2+ swelling absorbance, 30 min; 360,000 compounds, 1.4% hits;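 active = inhibition of 50% or more, scaled per plate between neutral and stimulator controls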;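 note: 0% = DMSO wells given calcium and 100% = 1 mM EGTA wells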
NR3A LBD binder: modulators (binders) of human NR3A ligand-binding domain | Tm shift relative to glycine control, % at 25 µM | 340,000 compounds, 2.5% hits | NR3A LBD differential scanning fluorimetry, Tm shift; 0% = protein alone, 100% = glycine-bound protein;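 active = melting temperature shift of at least 10% of the positive control shift, at one fixed dose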
Active calls of the source: *; / = no result shown.

SMILES	pCIP destab	MIN6 prolif	FAS TE block	MPTP inh	NR3A LBD binder
COc1ccc(OCC(=O)Nc2cccc(-c3nc4ccccc4[nH]3)c2)cc1	-8	1	8	0	20*
CC(=O)Nc1cccc(NC(=O)c2ccccc2OCc2c(C)noc2C)c1	/	2	-6	0	-2
CN(CC(=O)Nc1ccc(Cl)c(Cl)c1)C(=O)CNC(=O)C1CCCCC1	/	-2	9	0	1
COc1ccc(NC(=O)/C=C/c2cccc(C(F)(F)F)c2)cn1	-1	-2	4	2	11*
CN(C)c1ccc(CN(C(=O)COc2ccc(Br)cc2)C2CCS(=O)(=O)C2)cc1 (stereo unspecified)	-8	0	20	2	0
O=C(CNc1ccc(F)cc1Cl)Nc1cccc(S(=O)(=O)N2CCCCC2)c1	/	-6	27	27	13*
CCCCNS(=O)(=O)c1ccc2nc(SCC(=O)Nc3cccc(F)c3)[nH]c2c1	-12	-5	-13	41	17*
CC1CCc2c(sc(NC(=O)c3nc4ncccn4n3)c2C#N)C1 (stereo unspecified)	-14	-3	-8	2	1
c1ccc(C[C@H]2CN=C(Nc3ccccc3)N2CC2CCCC2)cc1	/	/	-30	1	/
c1ccc(Cn2c(Cn3c(-c4cnccn4)nc4ccccc43)nc3ccccc32)cc1	/	/	0	-2	/
CCc1ccc2c(c1)NC(=O)C2(C)Cc1ccc(Cl)s1 (stereo unspecified)	/	/	20	0	/
O=C(Nc1cccc(Cl)c1)Nc1cccc(C(=O)O)c1	-7	-2	-5	5	-11
COc1ccc(NC(=O)c2cccs2)cn1	2	0	-2	1	-4
COc1ccccc1-c1ccc(Nc2cccc(C(C)=O)c2)nn1	2	-3	0	-1	11*
Nc1cc(S(=O)(=O)N2CCCCC2)ccc1N1CCOCC1	-6	-1	-2	-2	-1
COc1ccc(-c2oc3c(c2C(=O)OCCO)C(OCCO)CCC3)cc1 (stereo unspecified)	/	/	-11	-2	/
O=C(NCc1ccccc1Cl)C1CCCN(C(=O)Nc2ccc(F)cc2)C1 (stereo unspecified)	8	-3	-3	-2	-2
O=C(c1ccoc1)N1CCC2(CC1)Oc1ccc(F)cc1C(=O)C21CC(c2ccccc2)=NO1 (stereo unspecified)	-19	-4	14	-1	2
Cc1occc1C(=O)N(C)Cc1nc(-c2ccccc2)no1	-7	0	-6	2	-1
Cc1ccc(O)c(NC(=O)c2cc(-c3ccc(F)cc3)on2)c1	-2	-4	-3	-1	217*
Oc1ccc(N=Nc2nc(-c3ccccc3)c(-c3ccccc3)[nH]2)cc1	-31	-5	18	4	2
NC(N)=NCCCC(NC(=O)c1ccccc1)C(=O)Nc1ccc([N+](=O)[O-])cc1 (stereo unspecified)	/	9	11	1	16*
COc1ccc(CCNC(=O)CSc2nnc(Cn3c(=O)sc4ccccc43)n2C)cc1OC	-10	2	-8	-2	11*
Cc1ccc(NC(=O)CCC(=O)c2ccc(F)cc2)cc1Cl	0	-2	7	-2	-2
Cc1ccc(OCC(=O)N/N=C/c2c[nH]c3ccccc23)c([N+](=O)[O-])c1	-4	0	-4	2	24*
SMILES	pCIP destab	MIN6 prolif	FAS TE block	MPTP inh	NR3A LBD binder
Cc1noc(C)c1S(=O)(=O)NC(=O)C1(C)CCN1C(=O)C1(c2ccc(Cl)cc2)CC1 (stereo unspecified)	/	/	-5	0	/
Cc1cc(NC(=O)C2CC(=O)N(c3ccc(F)cc3)C2)no1 (stereo unspecified)	-17	0	-6	1	0
Cc1ccc(CN2C(=O)N/C(=C\c3ccc(N4CCOCC4)cc3)C2=O)cc1	9	0	-1	-7	17*
COc1ccc(CN2C(=O)CCC2(C)c2nnnn2-c2ccc3c(c2)OCCO3)cc1OC (stereo unspecified)	/	/	-8	-1	/
Cc1ccc(OC(=O)COc2ccccc2C)cc1	-10	-3	6	0	4
CCCCN(CCCNC(=O)c1ccc2c(c1)NC(=O)CN2C)c1ccccc1	/	/	14	0	/
N#Cc1c(Cl)nc(-c2ccncc2)nc1-c1ccccc1	-3	0	-1	0	11*
CC(C)COc1ccc(-c2nn(-c3ccccc3)cc2CO)cc1	-23	-7	19	0	7
Cc1ccc(C(=O)O)cc1NC(=O)C1=CSCCO1	-1	0	-6	0	21*
CCC(=O)c1c[nH]c(C(=O)NCCCn2ccnc2)c1	-6	-1	-5	-5	12*
COc1ccc(C=NNc2ccc(S(=O)(=O)Nc3ccccc3C(=O)O)cc2[N+](=O)[O-])c(OC)c1	/	-4	49	41	457*
CCOC(=O)CSc1ncc(-c2ccccc2)nn1	5	-2	1	-1	37*
N=C1/C(=C\c2ccc(-c3cccc(Cl)c3)o2)C(=O)N=C2SC=C(c3ccccc3)N12	6	0	16	5	13*
O=C(NCc1ccncc1)c1ccc(NS(=O)(=O)c2ccc(F)cc2)cc1	/	1	-5	1	0
COn1c(-c2ccccc2)nc2c1CCc1c-2no[n+]1[O-]	-4	-2	-4	0	13*
COC(=O)NC(=S)Nc1ccc(Oc2ccc(Cl)cc2Cl)c(Cl)c1	-8	-3	25	0	16*
O=S(=O)(Nc1nc2ccccc2nc1N1CCc2ccccc2C1)c1ccc(Cl)cc1	9	-3	20	41	10
COC(=O)c1sc(NC(=O)CC(C)C)c(C(=O)OC)c1C	10	-1	12	2	21*
O=C(COc1ccc([N+](=O)[O-])cc1)Nc1cccnc1	-12	-3	-1	-2	0
Cc1cccc(N2CCc3c2nc2ccc(Br)cc2c3N)c1	-5	-4	32	12	37*
Cc1cc(C(=O)CN2C(=O)NC3(CCCc4sccc43)C2=O)c(C)n1-c1ccccc1 (stereo unspecified)	1	0	14	1	15*
CCOc1ccccc1NC(=O)C(OC(=O)c1ccccc1NS(=O)(=O)c1cccs1)c1ccccc1 (stereo unspecified)	2	-1	25	0	0
CCCCn1nnnc1C1(C)CCC(=O)N1CC(F)(F)F (stereo unspecified)	/	/	-14	-1	/
N#C/C(=C\c1c[nH]c2ccccc12)C(=O)Nc1ncc(Cc2ccc(Cl)cc2Cl)s1	-12	-3	-7	5	38*
CC(C)NS(=O)(=O)c1ccc(NC(=S)NC(=O)c2cccc([N+](=O)[O-])c2)cc1	-6	0	3	2	13*

Screening results: PubChem, Sanford-Burnham Center for Chemical Genomics
